Inconclusive results are not listed. Activity calls are given as the source filed them.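 How the source made its calls, unless noted: active means viability at or below 30% in both replicate assays; inconclusive means viability at or below 30% in just one of the two assays; inactive means the rest.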
How the values were obtained:
[1] = Her2 expression decrease, cell viability multiplex – SKBR3 breast tumor cells, AlphaScreen, ATP viability, primary screen (AID 461;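 active means Her2 level under about 52% in both replicate screens, with viability over 70% of control, limit read from the data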;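 on Her2 level: lower value means less Her2 protein in the cells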;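 on viability: percent of carrier control wells set as 100% viability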); settings: SKBR3 Her2 protein level, 18-24 h, measured here: SKBR3 viability, ATP luminescence, at 10 µM
[2] = biological target: Receptor tyrosine-protein kinase erbB-2 (Homo sapiens) (UniProt P04626); test: as above; settings: 18-24 h, at 10 µM, stronger effect = lower value
[3] = reduced viability of SK-BR-3 breast cancer cells – cell-based, 24 h, human, pilot screen (AID 572;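 active means viability at or below 10% of carrier control in both of two separate runs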;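 further: compound exposure lasted between 18 and 24 h rather than exactly 24 h; 100% = carrier-treated control wells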); settings: SK-BR-3 viability, CellTiter-Glo luminescence, at 10 µM, stronger effect = lower value
[4] = HUVEC growth inhibition – cell-based, human, primary screen (AID 575); settings: HUVEC proliferation, CellTiter-Glo luminescence, 72 h; at 10 µM; stronger effect = lower value;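 further: 100% = median of untreated cell wells with 0.1% DMSO on each plate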
[5] = H69AR cell proliferation blockers – human, duplicate replicates, primary screen (AID 580;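 active means viability at or under a set limit in both replicates, limit being median viability minus 3 SD, cut at about 48% in these data, passing the limit was not always enough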;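 further: 100% = mean luminescence of untreated wells and 0% = no signal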); settings: H69AR lung tumor cells viability, ATP luminescence, 72 h; at 10 µM; stronger effect = lower value
[6] = MRP1 drug-resistance reversers in H69AR cells – cell-based, doxorubicin co-treatment, pilot screen (AID 601;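 active means viability loss from added drug above about 55%, and viability with drug at most 40%, in both replicates, limit read from the data, passing the limit was not always enough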); settings: CellTiter-Glo, 72 h, at 10 µM; for differential viability (reversal): stronger effect = higher value
[7] = yeast transport mutant growth inhibition pilot in 384-well plates, post-Golgi transport modulator project (AID 636; in the data active means inhibition above about 31%); settings: absorbance 615 nm, about 18 h, stronger effect = higher value
[8] = growth suppression of yeast trafficking mutant, preliminary HTS, modulators of trafficking downstream of Golgi apparatus project, 1536-format plate, OD 615 nm (AID 637; in the data active means inhibition above about 30%); settings: yeast transport mutant growth, absorbance 615 nm, 18 h; stronger effect = higher value
[9] = S. cerevisiae growth inhibition in permissive medium (OD615), pilot counter-assay for S. cerevisiae lifespan shortening project, permissive growth control (AID 705;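 active means growth inhibition above 25% in both replicates, a cutoff set 3 SD above the mean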); settings: OD615, 24 h, at 10 µM, stronger effect = higher value
[10] = S. cerevisiae growth inhibition in restrictive medium, OD615, pilot screen, restrictive growth control, yeast lifespan reduction project (AID 706;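 active means growth inhibition above a set limit, 3 SD over mean compound inhibition, in both replicates, cut at about 43% in these data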;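 further: modified DeaD lifespan yeast strain shifted to restrictive glucose medium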); settings: OD615, 48 h, at 10 µM, stronger effect = higher value
[11] = doxorubicin toxicity protection in MRP-1 cells – H69AR cells, CellTiter-Glo, duplicate, MRP-1 activator project, pilot screen (AID 807;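 active means viability increase at or above a cutoff of the median across tested compounds plus 3 SD, cut at about 8.5% in these data, passing the limit was not always enough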;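 further: compound pretreatment 18-22 h then 72 h combined with doxorubicin; 0% = doxorubicin alone and 100% = vehicle without doxorubicin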); settings: H69AR viability with doxorubicin, CellTiter-Glo luminescence; at 10 µM; stronger effect = higher value
[12] = viability of HCT116 without oncogenic beta-catenin – human colon tumor cells, pilot screen (AID 823;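 active means cell viability at or below a set limit in both duplicate runs, the limit being the all-compound median minus 4 SD, cut at about 23% in these data, passing the limit was not always enough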;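 further: 0% = wells killed by 20 µM Hyamine and 100% = untreated DMSO cell wells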); settings: HCT116 beta-catenin knockout viability, CellTiter-Glo, 60 h; at 10 µM; stronger effect = lower value
[13] = viability of PTEN-null HCT116 cells – cell-based, HCT116 clonal line, CellTiter-Glo, pilot screen (AID 824;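 active means viability at or below 27.92% in each of two runs, the all-compound median minus 4 SD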;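 further: 0% = 20 µM Hyamine control and 100% = vehicle cell control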); settings: HCT116 PTEN-deleted viability, 60 h, at 10 µM, stronger effect = lower value
[14] = RAM pathway blockade in budding yeast – dse1pr::URA3 reporter, 5-FOA selection, pilot screen (AID 869;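 active means inhibition over a set limit, the all-compound mean plus 3 SD, in both replicate runs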;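 further: 0% = DMSO wells with no growth and 100% = 10 µM 1-NA-PP1 with full growth; RAM network block rescues cells from 5-FOA so hits raise OD615 growth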); settings: S. cerevisiae dse1pr::URA3 5-FOA growth, OD615, 2 d; at 10 µM; stronger effect = higher value; strain carries analog-sensitive mutant Cbk1 kinase
[15] = RAM signaling pathway blockade in yeast – S. cerevisiae, Pdr1DBD-CYC8 efflux-inhibited sensitized strain, primary screen (AID 1298;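 active means RAM network inhibition above 8.4% in each of two replicates, 3 SD over the compound average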;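 further: 0% = DMSO untreated cells without growth and 100% = 10 µM 1-NA-PP1 full growth; higher means more yeast growth rescued from 5-FOA killing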); settings: S. cerevisiae cbk1-as DSE1-URA3 strain, 5-FOA growth OD615, 2 d; at 50 µM; stronger effect = higher value
[16] = H69AR cells + 2 uM doxorubicin, measured here: viability with 2 uM doxorubicin, stronger effect = lower value
[17] = H69AR cells, compound alone cytotoxicity

Sequence of Receptor tyrosine-protein kinase erbB-2 (Homo sapiens) (P04626 whole entry, looked up): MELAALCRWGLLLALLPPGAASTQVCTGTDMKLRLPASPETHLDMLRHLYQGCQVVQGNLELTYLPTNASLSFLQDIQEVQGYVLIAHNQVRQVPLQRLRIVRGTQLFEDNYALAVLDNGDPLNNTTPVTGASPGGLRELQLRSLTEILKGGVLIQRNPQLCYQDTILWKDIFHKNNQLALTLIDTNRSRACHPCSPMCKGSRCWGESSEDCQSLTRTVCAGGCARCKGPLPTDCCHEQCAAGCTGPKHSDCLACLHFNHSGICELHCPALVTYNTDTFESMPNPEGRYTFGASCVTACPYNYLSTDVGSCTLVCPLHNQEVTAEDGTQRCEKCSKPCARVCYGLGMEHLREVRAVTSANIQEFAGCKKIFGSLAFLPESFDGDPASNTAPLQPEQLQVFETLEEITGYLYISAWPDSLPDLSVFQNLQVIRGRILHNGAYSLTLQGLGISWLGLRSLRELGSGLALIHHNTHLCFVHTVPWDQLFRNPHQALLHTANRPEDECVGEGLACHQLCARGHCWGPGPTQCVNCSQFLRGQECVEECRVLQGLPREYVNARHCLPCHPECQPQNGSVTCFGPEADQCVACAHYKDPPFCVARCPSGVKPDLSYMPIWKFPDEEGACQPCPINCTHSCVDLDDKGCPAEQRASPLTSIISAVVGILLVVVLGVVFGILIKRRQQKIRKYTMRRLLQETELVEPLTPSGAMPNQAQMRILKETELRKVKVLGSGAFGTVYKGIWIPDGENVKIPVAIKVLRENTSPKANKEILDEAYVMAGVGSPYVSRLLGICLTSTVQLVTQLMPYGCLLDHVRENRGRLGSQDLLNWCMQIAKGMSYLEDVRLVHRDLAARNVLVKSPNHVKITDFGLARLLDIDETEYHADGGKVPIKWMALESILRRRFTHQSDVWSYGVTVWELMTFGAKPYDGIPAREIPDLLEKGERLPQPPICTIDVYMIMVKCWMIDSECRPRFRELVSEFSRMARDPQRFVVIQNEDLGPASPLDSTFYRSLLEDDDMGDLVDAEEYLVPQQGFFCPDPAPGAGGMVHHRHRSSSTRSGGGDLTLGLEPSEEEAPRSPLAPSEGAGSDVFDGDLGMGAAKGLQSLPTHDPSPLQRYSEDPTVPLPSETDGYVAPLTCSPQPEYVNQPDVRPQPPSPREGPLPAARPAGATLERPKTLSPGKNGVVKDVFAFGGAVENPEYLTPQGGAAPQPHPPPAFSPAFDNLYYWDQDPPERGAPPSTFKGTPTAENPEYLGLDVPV

| Structure (SMILES) | viability [1] | Her2 level [2] | viability [3] | viability [4] | viability [5] | differential viability (reversal) ([6]; H69AR cells + 2 uM doxorubicin) | viability [6, 16] | viability [6, 17] | inhibition [7] | inhibition [8] | growth inhibition [9] | growth inhibition [10] | viability increase [11] | viability [12] | viability [13] | inhibition [14] | RAM network inhibition [15] |
| --- | --- | --- | --- | --- | --- | --- | --- | --- | --- | --- | --- | --- | --- | --- | --- | --- | --- |
| Cc1cc(C)nc(SCc2csc(N)n2)n1 | 89.5% | 85% (inactive) | 89.5% (inactive) | 89.6% (inactive) | 90.1% (inactive) | -4.05% (inactive) | 94.1% | 90.1% | -0.26% (inactive) | -2.67% (inactive) | 3.96% (inactive) | 14.9% (inactive) | 1.21% (inactive) | 105% (inactive) | 99.6% (inactive) | 0.605% (inactive) | 4.19% (inactive) |
| CCOc1ccc(S(=O)(=O)N2CCN(c3ccc(C)cc3C)CC2)cc1 | 98.5% | 114% (inactive) | 98.5% (inactive) | 90.1% (inactive) | 90.1% (inactive) | -14.9% (inactive) | 105% | 90.1% | -5.07% (inactive) | -4.67% (inactive) | 7.69% (inactive) | 5.65% (inactive) | -0.07% (inactive) | 65.6% (inactive) | 83.5% (inactive) | 2.64% (inactive) | 6.67% (inactive) |
| CCCCc1cc2c(c(NC(C)=O)n1)c(=O)oc1ccccc12 | 112% | 99% (inactive) | 112% (inactive) | 80.6% (inactive) | 77.9% (inactive) | -8.33% (inactive) | 86.2% | 77.9% | -3.47% (inactive) | -4% (inactive) | -9.7% (inactive) | -4.55% (inactive) | -4.33% (inactive) | 94.8% (inactive) | 87.8% (inactive) | 1.68% (inactive) | 3.84% (inactive) |
| O=C(Nc1ccc2snnc2c1)N1CCN(c2ccccc2)CC1 | 81.5% | 86% (inactive) | 81.5% (inactive) | 75.4% (inactive) | 85.3% (inactive) | -7.63% (inactive) | 92.9% | 85.3% | -0.38% (inactive) | -2.33% (inactive) | -13.7% (inactive) | -17.1% (inactive) | -2.11% (inactive) | 85.2% (inactive) | 79.4% (inactive) | 1.3% (inactive) | 5.24% (inactive) |
| C/C=C/Cn1c(SCCCc2ccccc2)nc2c1c(=O)[nH]c(=O)n2C | 89.5% | 72% (inactive) | 89.5% (inactive) | 61.2% (inactive) | 69.6% (inactive) | 0.835% (inactive) | 68.8% | 69.6% | 1.07% (inactive) | 3.61% (inactive) | -15.3% (inactive) | 1.29% (inactive) | -3.52% (inactive) | 66.8% (inactive) | 52.6% (inactive) | 1.32% (inactive) | 9.17% (inactive) |
| CCN(CCNC(=O)C1CCN(S(=O)(=O)c2cccc3cccnc23)CC1)c1ccccc1 | 87% | 84.5% (inactive) | 87% (inactive) | 79.7% (inactive) | 98.3% (inactive) | -2.15% (inactive) | 100% | 98.3% | -1.33% (inactive) | 20.5% (inactive) | -5.29% (inactive) | 8.53% (inactive) | 1.51% (inactive) | 94.4% (inactive) | 82.9% (inactive) | 0.21% (inactive) | 5.91% (inactive) |
| O=C(OCn1nnc2ccccc2c1=O)c1cc2ccccc2o1 | 88% | 106% (inactive) | 88% (inactive) | 94.6% (inactive) | 91.7% (inactive) | -23.7% (inactive) | 115% | 91.7% | -5.47% (inactive) | -8.5% (inactive) | 3.37% (inactive) | -2.58% (inactive) | 1.18% (inactive) | 99.5% (inactive) | 104% (inactive) | 3.96% (inactive) | 7.11% (inactive) |
| CCOC(=O)N1CCN(c2cc(=O)n(-c3ccccc3Cl)c(=O)[nH]2)CC1 | 98.5% | 124% (inactive) | 98.5% (inactive) | 100% (inactive) | 86.9% (inactive) | -3.22% (inactive) | 90.1% | 86.9% | 0.27% (inactive) | 12.5% (inactive) | -9.94% (inactive) | -0.995% (inactive) | 1.69% (inactive) | 96.8% (inactive) | 105% (inactive) | 0.77% (inactive) | 4.58% (inactive) |
| COc1ccc2c(c1)CCc1cc(C(=O)N3CCN(c4ccc(N5CCOCC5)nn4)CC3)sc1-2 | 93.5% | 79% (inactive) | 93.5% (inactive) | 98.4% (inactive) | 63.7% (inactive) | -11.4% (inactive) | 75.1% | 63.7% | -3.08% (inactive) | 0.33% (inactive) | 3.63% (inactive) | 3.83% (inactive) | -1.37% (inactive) | 60.4% (inactive) | 59% (inactive) | 0.905% (inactive) | 0.73% (inactive) |
| CCOC(=O)C1=C(C)NC(=O)NC1c1ccc(Br)s1 (stereo not given) | 119% | 102% (inactive) | 119% (inactive) | 103% (inactive) | 108% (inactive) | 24.9% (inactive) | 83.5% | 108% | -6.53% (inactive) | 4.03% (inactive) | -10.5% (inactive) | -15.3% (inactive) | -0.63% (inactive) | 92.8% (inactive) | 89.7% (inactive) | 0.86% (inactive) | 3.71% (inactive) |
| COc1ccc(C2C(C(C)=O)=C(C)N=c3s/c(=C/c4ccc5c(c4)OCO5)c(=O)n32)cc1 (stereo not given) | 85% | 97.5% (inactive) | 85% (inactive) | 91.7% (inactive) | 112% (inactive) | 17.7% (inactive) | 94.4% | 112% | -7.81% (inactive) | -3.49% (inactive) | -11.4% (inactive) | -17.4% (inactive) | 3.84% (inactive) | 90.1% (inactive) | 83.9% (inactive) | 0.93% (inactive) | -0.74% (inactive) |
| COCCN(CCOC)c1ncnc2c1cnn2-c1ccccc1 | 112% | 99% (inactive) | 112% (inactive) | 88.4% (inactive) | 86.6% (inactive) | -6.92% (inactive) | 93.5% | 86.6% | -4.8% (inactive) | 4.33% (inactive) | -5.8% (inactive) | 1.92% (inactive) | 1.43% (inactive) | 107% (inactive) | 98.5% (inactive) | 0.505% (inactive) | 3.39% (inactive) |
| Cc1ccc(C2CC(c3ccc(C)cc3)n3nc(N)nc3N2)cc1 (stereo not given) | 95% | 109% (inactive) | 95% (inactive) | 102% (inactive) | 88.5% (inactive) | -8.68% (inactive) | 97.1% | 88.5% | -1.79% (inactive) | -1% (inactive) | 1.83% (inactive) | 12.3% (inactive) | -0.92% (inactive) | 96.7% (inactive) | 93.1% (inactive) | 1.34% (inactive) | 1.75% (inactive) |
| Fc1cccc(Nc2ncnc3c2cnn3-c2ccccc2)c1 | 83.5% | 70.5% (inactive) | 83.5% (inactive) | 54.9% (inactive) | 37.9% (active) | -31.6% (inactive) | 69.5% | 37.9% | 2.4% (inactive) | -1.67% (inactive) | -5.18% (inactive) | -6.66% (inactive) | -5.13% (inactive) | 71.5% (inactive) | 70.2% (inactive) | 0.315% (inactive) | 0.26% (inactive) |
| O=C(Cn1cc2c(n1)CCCCC2)N1CCc2ccccc2C1 | 116% | 114% (inactive) | 116% (inactive) | 95% (inactive) | 92.9% (inactive) | 3.17% (inactive) | 89.8% | 92.9% | -2.18% (inactive) | -3% (inactive) | 7.48% (inactive) | 10.6% (inactive) | 1.54% (inactive) | 86.2% (inactive) | 84.7% (inactive) | 1.98% (inactive) | 6.93% (inactive) |
| Cc1cccc(-n2ncc3c(N(CCO)CCO)ncnc32)c1 | 97% | 91.5% (inactive) | 97% (inactive) | 78.7% (inactive) | 90% (inactive) | 11.3% (inactive) | 78.7% | 90% | -5.2% (inactive) | -1.97% (inactive) | -0.18% (inactive) | 0.945% (inactive) | -1.41% (inactive) | 94.9% (inactive) | 101% (inactive) | 2.43% (inactive) | -0.31% (inactive) |
| O=C(c1ccc2c(c1)OCCO2)N1CCCCC1 | 117% | 97% (inactive) | 117% (inactive) | 91.8% (inactive) | 101% (inactive) | -1.2% (inactive) | 102% | 101% | -0.91% (inactive) | 0.17% (inactive) | 3.7% (inactive) | 6.82% (inactive) | -1.22% (inactive) | 97.2% (inactive) | 97.4% (inactive) | 0.88% (inactive) | 5.28% (inactive) |
| Cc1nn(-c2ccc(F)cc2)c2c1cc(C#N)c1nc3ccccc3n12 | 102% | 81% (inactive) | 102% (inactive) | 56.2% (inactive) | 86.3% (inactive) | 5.42% (inactive) | 80.9% | 86.3% | -2.89% (inactive) | -2.67% (inactive) | 1.38% (inactive) | 8.66% (inactive) | -1.92% (inactive) | 95.9% (inactive) | 93.5% (inactive) | 0.36% (inactive) | 6.61% (inactive) |
| COc1ccc(OCc2nc(C#N)c(N3CCN(c4ccc(OC)cc4)CC3)o2)cc1 | 94% | 115% (inactive) | 94% (inactive) | 90.6% (inactive) | 94% (inactive) | 15% (inactive) | 79% | 94% | -3.07% (inactive) | -8.17% (inactive) | -0.985% (inactive) | -1.77% (inactive) | 9.38% (active) | 72.5% (inactive) | 73.5% (inactive) | 1.06% (inactive) | 9.16% (inactive) |
| COC(=O)C1=C(N)OC2=C(C(=O)CCC2)C1c1cccs1 (stereo not given) | 110% | 85% (inactive) | 110% (inactive) | 93.7% (inactive) | 101% (inactive) | 17.8% (inactive) | 83.2% | 101% | -4.19% (inactive) | 4.1% (inactive) | -2.24% (inactive) | -6.3% (inactive) | -2.89% (inactive) | 94.9% (inactive) | 92.9% (inactive) | 2.75% (inactive) | 4.64% (inactive) |

Source: PubChem BioAssay
